Measured values from ChEMBL document CHEMBL5308541, “MAIP: An Open-Source Tool to Enrich High-Throughput Screening Output and Identify Novel, Druglike Molecules with Antimalarial Activity” (ACS Med Chem Lett, 2023).
The whole screen tested about 150,000 compounds, of which about 540 (0.36%) showed an effect of 50% or more. What follows is part of a selection rich in strong results, with near analogues and random picks from the rest.

System: Plasmodium falciparum
Test: Primary screen in NF54 nanoGlo assay, in single point, at 2uM, 72h; a lower Z score goes with more inhibition
Type: functional, Erythrocyte
Conditions: timepoint 72 hour

`CC(C)(C)c1ccc(CNC[C@H](O)c2ccc(F)cc2F)cc1` was tested. Which “% Inhibition” value did it give?
The value was 94%.

What about the Z score of the same compound?
Its Z score is -16.43.

What does the source list for `CC(C)c1nc(N2CCC[C@@]3(CCNC3)C2)c2cc[nH]c2n1`?
% Inhibition: 2%; Z score: -0.48

Which “% Inhibition” value does the source give for `c1ccc(-c2cncnc2N2CC[C@]3(CCNC3)C2)cc1` here?
Its value is -14%.

What about the Z score of the same compound?
Its Z score is 2.09.

What does the source list for `CN(C)CC12CNCC1CN(c1ccnc3cc(Cl)ccc13)C2` (centres undefined)?
% Inhibition: 97%; Z score: -19.2

What does the source list for `Fc1ccc(N2CC[C@H](CN3CCC(c4c[nH]c5ccccc45)(c4c[nH]c5ccccc45)CC3)C2)cc1`?
% Inhibition: 95%; Z score: -18.87

Which results are given for `CCc1nnc(NCc2ccc(C)nc2N2CCCC2)nc1CC`?
% Inhibition: -19%; Z score: 2.94

What does the source list for `Cc1ccc(CNc2ncnc(N)c2Cl)c(N2CCCC2)n1`?
% Inhibition: 50%; Z score: -8.64

Which results are given for `O[C@@H](CNCc1ccc2c(c1)CCO2)c1ccc(F)c(F)c1`?
% Inhibition: 72%; Z score: -12.64

How did the “% Inhibition” value turn out when `Cc1ccc([C@@H](O)CNCc2cc(O)cc(Cl)c2)cc1` was run?
Its value is 7%.

What about the Z score of the same compound?
The Z score was -1.59.

How did the “% Inhibition” value turn out when `Fc1ccc(C2=CCN(C[C@@H]3CCCN4CCCC[C@H]34)CC2)cc1` was run?
Its value is 0%.

What about the Z score of the same compound?
Its Z score is -0.03.

How did the “% Inhibition” value turn out when `CN1CCN(c2ccc(C(F)(F)F)cc2NCc2cnc[nH]2)CC1` was run?
The value was 52%.

What about the Z score of the same compound?
Its Z score is -7.95.

Which “% Inhibition” value does the source give for `Clc1ccc(CNCCN2CCC3(C2)OCCO3)c2ncccc12` here?
The value was -1%.

And the Z score?
The Z score was 0.17.
